Assay results reported in PubChem BioAssay AID1159580 (chemical genetic matrix, 2015).
“And” between values parts separate entries of the source, which are not always exact repeats. Identical values can stand only once. Out of some 5,500 compounds screened, about 2,000 (36%) were called active. Another 18% or so got no clear call; they are omitted. Cut-off read from the data, not from the text of the source: active = normalized growth mostly below about 0.91 (no sharp cut-off); inconclusive = no clear call, values can overlap the other calls; inactive = mostly above about 0.92. The list shows a part of the results.

Test: chemical genetic growth profiling, strain panel (AID 1159580);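 note: tested at 20 µM; growth read once vehicle control cultures reached saturation at 30 °C; 1 = growth at the plate median or of vehicle wells; lower values mean less growth of the strain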
Settings: S. cerevisiae deletion strains, growth OD

Measured: normalized growth

N#Cc1c(Cl)cccc1Cl
inactive: locus YAL013W, strain DEP1, active compounds read low 1.01 | locus YAL021C, strain ccr4, active compounds read low 1.01 | locus YAL026C, strain drs2, active compounds read low 0.988 | locus YAL030W, strain snc1, active compounds read low 0.979 | locus YBL061C, strain skt5, active compounds read low 0.979 | locus YBR009C, strain hhf1, active compounds read low 0.959 | locus YBR021W, strain FUR4, active compounds read low 1.02 | locus YBR023C, strain chs3, active compounds read low 0.981 | locus YBR171W, strain sec66, active compounds read low 0.982 | locus YBR229C, strain ROT2, active compounds read low 1.01 | locus YBR231C, strain swc5, active compounds read low 0.98 | locus YBR279W, strain paf1, active compounds read low 0.983 | locus YCL011C, strain gbp2, active compounds read low 0.954 | locus YCL016C, strain dcc1, active compounds read low 0.983 | locus YCL029C, strain bik1, active compounds read low 1.01 | locus YCL069W, strain vba3, active compounds read low 0.98 | locus YCR088W, strain abp1, active compounds read low 0.985 | locus YDL005C, strain med2, active compounds read low 0.977 | locus YDL035C, strain GPR1, active compounds read low 1.01 | locus YDL040C, strain nat1, active compounds read low 0.991 | locus YDL074C, strain BRE1, active compounds read low 1.03 | locus YDL101C, strain DUN1, active compounds read low 1.01 | locus YDL134C, strain PPH21, active compounds read low 1 | locus YDL185W, strain tfp1, active compounds read low 1.01 | locus YDL192W, strain arf1, active compounds read low 1.01 | locus YDR001C, strain nth1, active compounds read low 0.977 | locus YDR069C, strain doa4, active compounds read low 0.983 | locus YDR101C, strain arx1, active compounds read low 1.01 | locus YDR137W, strain rgp1, active compounds read low 1.01 | locus YDR150W, strain NUM1, active compounds read low 1.01 | locus YDR159W, strain sac3, active compounds read low 0.995 | locus YDR162C, strain NBP2, active compounds read low 1.01 | locus YDR195W, strain ref2 0.991 | locus YDR297W, strain sur2, active compounds read low 0.972 | locus YDR318W, strain mcm21, active compounds read low 1.01 | locus YDR334W, strain swr1, active compounds read low 0.952 | locus YDR335W, strain msn5, active compounds read low 0.977 | locus YDR388W, active compounds read low 1.01 | locus YDR392W, strain spt3, active compounds read low 1 | locus YDR502C, strain sam2, active compounds read low 1.01 | locus YEL003W, strain gim4, active compounds read low 0.969 | locus YEL037C, strain rad23, active compounds read low 0.981 | locus YEL061C, strain CIN8 (second series), active compounds read low 0.98 | locus YEL061C, strain CIN8, active compounds read low 1.01 | locus YER015W, strain faa2, active compounds read low 0.98 | locus YER016W, strain bim1, active compounds read low 0.979 | locus YER110C, active compounds read low 1 | locus YER111C, strain swi4, active compounds read low 0.965 | locus YER155C, strain BEM2 (second series), active compounds read low 0.975 | locus YER155C, strain BEM2, active compounds read low 1.01 | locus YER167W, strain BCK2, active compounds read low 1.01 | locus YFR010W, strain ubp6, active compounds read low 0.98 | locus YGL078C, strain dbp3, active compounds read low 1.01 | locus YGL086W, strain mad1, active compounds read low 1.01 | locus YGL167C, strain pmr1, active compounds read low 0.978 | locus YGL173C, strain kem1, active compounds read low 0.99 | locus YGL227W, strain vid30, active compounds read low 0.974 | locus YGL240W, strain doc1, active compounds read low 0.965 | locus YGL248W, strain PDE1, active compounds read low 1 | locus YGL253W, strain hxk2, active compounds read low 0.987 | locus YGR078C, strain PAC10, active compounds read low 1.01 | locus YGR135W, strain pre9, active compounds read low 1.01 | locus YGR229C, strain SMI1, active compounds read low 1.02 | locus YGR252W, strain gcn5, active compounds read low 1.09 | locus YHR013C, strain ard1, active compounds read low 1.02 | locus YHR027C, strain rpn1, active compounds read low 0.977 | locus YHR030C, strain SLT2, active compounds read low 1.02 and 0.941 | locus YHR079C, strain IRE1 (second series), active compounds read low 1.01 | locus YHR079C, strain IRE1, active compounds read low 0.965 | locus YHR094C, strain hxt1, active compounds read low 1.01 | locus YHR129C, strain ARP1, active compounds read low 1.01 | locus YHR142W, strain chs7, active compounds read low 0.976 | locus YHR200W, strain rpn10, active compounds read low 1.01 | locus YIL066C, strain RNR3, active compounds read low 1.04 | locus YIL073C, strain SPO22, active compounds read low 1.03 | locus YIL125W, strain kgd1, active compounds read low 1.01 | locus YIR030C, strain dcg1, active compounds read low 1.02 | locus YJL092W, strain hpr5, active compounds read low 0.976 | locus YJL095W, strain BCK1 (second series), active compounds read low 0.997 | locus YJL095W, strain BCK1, active compounds read low 0.999 and 0.941 | locus YJL115W, strain asf1, active compounds read low 0.959 | locus YJL129C, strain trk1, active compounds read low 0.976 | locus YJL134W, strain LCB3, active compounds read low 1.01 | locus YJL154C, strain vps35, active compounds read low 0.978 | locus YJL164C, strain tpk1, active compounds read low 0.996 | locus YJL166W, strain qcr8, active compounds read low 0.978 | locus YJL168C, strain set2, active compounds read low 1.01 | locus YJL187C, strain SWE1 (second series), active compounds read low 1.01 | locus YJL187C, strain SWE1, active compounds read low 0.988 | locus YJR043C, strain POL32, active compounds read low 1.02 | locus YJR066W, strain TOR1, active compounds read low 0.936
